A selection: hits, their analogues and other compounds. The true share with any hit is near 3.1%.
S1P3 antag = S1P3 receptor antagonists, primary screen, cell-based | Sphingosine 1-phosphate receptor 3 (Homo sapiens), Q99500 | CHO S1P3 NFAT-BLA reporter, FRET fluorescence, antagonist mode | inhibition, % at 4.98 µM | 170,000 compounds, 0.27% hits | AID 485, 2006;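 active means inhibition above the plate cutoff, the mean inhibition of test wells on that plate plus 3 SD, cut at about 28% in these data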;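 further: cells challenged with S1P at its EC80 of 0.8 µM; blue over green emission ratio from cleaved BLA substrate after 4 h stimulation; 0% = S1P-stimulated wells and 100% = unstimulated DMSO-only wells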
Target sequence (Q99500 whole entry, looked up): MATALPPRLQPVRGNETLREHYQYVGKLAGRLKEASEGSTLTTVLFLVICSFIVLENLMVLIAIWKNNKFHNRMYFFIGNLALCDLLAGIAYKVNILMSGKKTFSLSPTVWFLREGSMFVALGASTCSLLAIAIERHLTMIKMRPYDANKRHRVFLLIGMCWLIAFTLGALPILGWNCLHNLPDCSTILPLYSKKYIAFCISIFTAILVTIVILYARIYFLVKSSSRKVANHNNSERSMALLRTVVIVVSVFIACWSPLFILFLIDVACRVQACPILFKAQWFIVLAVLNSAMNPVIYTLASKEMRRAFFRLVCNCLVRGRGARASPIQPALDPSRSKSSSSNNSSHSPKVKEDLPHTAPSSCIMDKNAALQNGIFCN
EP2 modulator = EP2 receptor modulators, cAMP readout, primary screen, cell-based, HTRF cAMP, PGE2 stimulation; Prostaglandin E2 receptor EP2 subtype (Homo sapiens), P43116; EP2-expressing cells, cAMP HTRF FRET, PGE2 co-stimulation; induction, % at 25 µM; 260,000 compounds, 0.83% hits; AID 940, 2007;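 active means compounds whose cAMP rise, as percent of the full-agonist control response, exceeds 60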;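 further: rat C6 glioma line stably carrying human EP2 under a CMV promoter; the protocol text gives 20 µM as final concentration; 100% = response of wells given 1 µM PGE2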
PGE2 EP2 inh = human EP2 receptor antagonists, primary screen, TR-FRET cAMP, C6 glioma cells. Prostaglandin E2 receptor EP2 subtype (Homo sapiens), P43116. C6 glioma cells expressing human EP2; cells stimulated with saturating PGE2. inhibition, % at 25 µM. 260,000 compounds, 0.52% hits;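 active means percent inhibition above 40 after rounding to a whole number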;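 further: rat C6 glioma host cells with rolipram phosphodiesterase inhibitor present; the protocol text gives 20 µM as final concentration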
Cl transport mod = KCC2 cotransporter modulators, thallium flux, primary screen, cell-based, HEK293 KCC2, FluoZin-2 fluorescence, MLSMR; AID 1456, 2008; KCC2 cells, thallium flux FluoZin-2 fluorescence; Solute carrier family 12 member 5 (Homo sapiens), Q9H2X9; B-score of Tl+ flux slope (higher = more flux/activation; lower = inhibition) at 10 µM; 190,000 compounds, 2.2% hits;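 active means thallium flux slope and its plate-corrected score both differing from the plate sample mean at a set confidence after two filtering rounds, in either direction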;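 further: slope of fluorescence scaled to starting intensity during 10 to 20 s after thallium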
Numbers without * were called inactive; nt = not tested or not shown; ! = a repeat was not active.

SMILES	S1P3 antag	EP2 modulator	PGE2 EP2 inh	Cl transport mod
CCOc1cc(-c2nn3cnnc3s2)cc(OCC)c1OCC	5.9	61.4*	6.6	-0.484
CC(C)CSC1=NSC2=NC(=O)/C(=C\c3ccccc3)C(=N)N12	-0.3	-28.8	6.2	139*
CCNC(=S)N/N=C/c1c(Cl)cccc1Cl	-7.7	-10.4	6.2	9.33*
Nc1nnc(CCS(=O)(=O)c2cc(Cl)ccc2Cl)s1	76.7*	-16.6	15.0	0.684
CC(C)(C)c1cc(C(F)(F)F)nc(SCCCNC(=O)c2ccco2)n1	58.7*	38.6	12.6	nt
COc1ccc2nc(/N=C\N(C)C)sc2c1	-18.2	8.3	8.5	nt
CCc1ccc(OCc2nnc(SCC(=O)N3CCOCC3)o2)cc1	15.2	26.4	5.8	-0.142
O=C1CC(N2CCC(c3nc4ccccc4[nH]3)CC2)C(=O)N1Cc1ccccc1 (configuration not stated)	13.4	4.0	4.5	0.802
C[N+]1(CCC(=O)c2ccco2)CC2CCC(CC2)C1 (configuration not stated)	nt	15.1	45.2*	nt
CC1=C/C(=N\NC(=S)Nc2cccnc2)CC(C)(C)C1	5.8	-20.7	5.8	15.6*
COCCNC(=O)CN1N=C(c2ccccc2)Cn2c(cc3ccccc32)C1=O	nt	-62.5	nt	nt
COc1ccc(N=c2ssnc2Cl)cc1	nt	-72.4	75.8*	0.307
Oc1ccc(/C=N/Nc2cccc3cccnc23)c(O)c1	nt	-16.2	50.9*	nt
COc1ccc(NC(=O)c2cc3c(-c4ccc(OC)c(OC)c4)nn(C)c3s2)cc1OC	nt	-27.2	43.1*	-0.0098
O=C(C(Cc1ccccc1)N1C(=O)c2ccccc2C1=O)N1CCc2ccccc21 (configuration not stated)	nt	63.6*	6.4	0
Cc1ccc(-n2nnc3c(=O)oc4ccccc4c32)cc1	1.5	-16.8	86.4*	-1.04
COc1ccc(/C(O)=C2/C(=O)C(=O)N(Cc3cccnc3)C2c2cc(OC)ccc2OC)c(C)c1 (configuration not stated)	nt	11.0	16.0	nt
O=S(=O)(Nc1nc2ccccc2nc1Cl)c1ccccc1	-15.5	42.2	8.9	0.779
CN(C)c1ccc(C(=O)N2CCCC(c3noc(-c4ccccn4)n3)C2)cc1 (configuration not stated)	nt	-28.2	6.8	nt
O=C(Nc1ccc(S(=O)(=O)NC2CC2)cc1)c1cnccn1	nt	-26.3	8.0	nt
CC(=O)c1nnn(-c2ccc(F)cc2)c1NC1CCCC1	nt	-52.0	5.0	nt
CCOc1ccc(NC(=O)c2c(O)c3cc(OC)c(OC)cc3[nH]c2=O)cc1	nt	-14.1	15.5	nt
Cc1ccc(/C=N/n2c(-c3cccs3)n[nH]c2=S)cc1	nt	23.8	9.0	30.3*
Cc1c(Cl)cccc1NC(=O)Cn1nc(-c2ccncc2)nc1SCC(=O)NC1CCCC1	nt	-15.9	29.3	nt
COc1ccc2cc(C#N)c(SCC(=O)NC3CCCCC3C)nc2c1 (configuration not stated)	nt	76.9*	25.7	nt
SMILES	S1P3 antag	EP2 modulator	PGE2 EP2 inh	Cl transport mod
CCC1=NN(C(=O)COc2c(C)cc(C)cc2C)C(O)(C(F)(F)F)C1 (configuration not stated)	nt	35.5	11.2	nt
O=C(O)CCCCCC[C@H]1C(=O)NC(=O)N1CC[C@@H](O)C1CCCCC1	nt	100.0*	13.5	nt
CC1(C)CC(=O)C(C(C2=C(O)CC(C)(C)CC2=O)c2ccc(Br)s2)C(=O)C1 (configuration not stated)	-11.9	-78.2	51.0*	0.194
CCc1ccc(/C=c2\s/c(=C\C(=O)C(C)(C)C)[nH]c2=O)cc1	nt	-20.2	21.8	7.01*
CCCn1c(SCC(=O)Nc2ccc(C)cc2C)nnc1-c1ccncc1	nt	-17.0	8.1	nt
CCc1nnc(NC(=O)C2CCN(c3nc4ccccc4n3C)CC2)s1	nt	-0.4	7.8	nt
O=C(Nc1nccs1)c1c(O)c2c([nH]c1=O)CCCC2	-2.0	7.2	4.4	nt
Cc1cc(OCc2ccccc2)ccc1/C(O)=C1/C(=O)C(=O)N(Cc2cccnc2)C1c1ccncc1 (configuration not stated)	5.0	64.5*	18.2	0.308
COc1ccccc1OCc1nnc(SCC(=O)Nc2nc(C)cs2)n1C	nt	4.3	8.6	nt
O=C(Nc1ncc(Cc2ccccc2F)s1)C1COc2ccccc2O1 (configuration not stated)	nt	-2.5	6.1	nt
O=C(NC(=S)Nc1ccccc1Cl)c1csnn1	nt	-4.9	9.8	17.3*
Cn1c(COc2ccccc2)nnc1SCC(=O)N(C1CCCCC1)C1CCCCC1	nt	74.1*	2.7	nt
O=C1C(N2CCOCC2)=C(n2nnc3ccccc32)C(=O)c2ccccc21	nt	-2.6	40.0*	-0.268
COc1ccccc1Nc1ncc(-c2cccs2)s1	nt	5.1	17.0	3.12*
O=C1C(Nc2ccccc2)=C(N2CCCCC2)C(=O)c2ccccc21	nt	-3.6	22.7	0.0217
O=C(c1ccc2c(=O)n(C3CCCC3)c(=S)[nH]c2c1)N1CCc2ccccc21	nt	0.0	3.9	17.5*
Cc1cccc(Cl)c1NC[C@H](O)CN1CCN(C)CC1	nt	13.4	47.0*	nt
Cc1ccc(C)n1CCC(=O)O	nt	-11.1	7.5	nt
COc1cc2nc(-c3ccc(Br)o3)oc(=O)c2cc1OC	-17.3	5.2	40.0*	-0.296
Cc1nn(CC(=O)O)c(=O)c2cc3sccc3n12	nt	-31.1	6.4	nt
CN(C)CCN1C(=O)c2oc3ccc(F)cc3c(=O)c2C1c1ccncc1 (configuration not stated)	nt	6.8	11.0	1.76
COc1cccc2sc(NN)nc12	-1.6	-18.9	1.3	0.794
O=C(Cc1ccc(Cl)cc1Cl)N1CCC[C@@H]1[C@@H](O)c1nccs1	nt	4.7	nt	nt
Cc1c(NS(=O)(=O)c2cccs2)cccc1-c1nc2cccnc2s1	2.5	-20.1	13.4	-0.46
CCc1cc2cc3c(cc2nc1SCC(=O)Nc1ccc(OC)c(OC)c1)OCO3	nt	74.2*	10.1	nt
SMILES	S1P3 antag	EP2 modulator	PGE2 EP2 inh	Cl transport mod
Cc1cc(Nc2ccc(N=Nc3ccc(O)c4ncccc34)cc2)nc(C)n1	nt	17.0	45.4*	nt
N=C(N)c1ccc(-c2ccc(-c3ccc(C(=N)N)cc3)o2)cc1	nt	-10.9	52.4*	nt
CC1CCN(c2nc3c(c(=O)[nH]2)CCN(Cc2c(F)cccc2F)C3)CC1	nt	-82.0	6.2	nt
c1cc2c3c(cccc3c1)NC1(CCC3(CC1)Nc1cccc4cccc(c14)N3)N2	6.1	-41.7	88.7*	-0.387
O=C(Cc1cccs1)NNC(=S)NC(=O)c1ccccc1	-10.0	-55.6	11.7	3.27
CCN(CC)c1ccc2cc(C(=O)Nc3c(C)cc(Br)cc3C)c(=O)oc2c1	nt	-17.9	5.6	nt
CCCc1nc(N2CCOCC2)c(C#N)c2c1CCCC2	nt	42.5	10.8	0.657
COc1nccnc1NS(=O)(=O)c1ccc(NC(=S)NC(=O)/C=C/c2ccc(F)cc2)cc1	-6.6	-63.9	66.3*	-1.05
CCc1ccc2[nH]c(=O)c(C(c3nnnn3C(C)(C)C)N3CCN(c4ccccc4F)CC3)cc2c1 (configuration not stated)	nt	73.7*	11.2	nt
O=C(N=c1ccn(-c2nc3ccccc3nc2NS(=O)(=O)c2ccccc2)cc1)c1cccs1	-3.1	0.3	49.0*	0.076
OCc1cc(C(O)CNCCCCCCOCCCCc2ccccc2)ccc1O (configuration not stated)	9.9	69.2*	17.5	-3.05*

Source: PubChem (several laboratories)
